According to PubChem BioAssay (NCI):
Compounds without any hit were thinned out: in the full panel of roughly 83,000, 20% have a hit.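 Note: values are percent growth. 100 is the growth of untreated cells, values between 100 and 0 indicate rising inhibition; between -100 and 0 indicates cell death.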 A number with no mark means an inactive call. Calls of active or inactive are those of the source.

What follows are compounds tested on U251 CNS (assay: NCI-60 one-dose screen, 48 h (100 = growth as untreated, 0 = no growth, -100 = all killed)). Conditions: 10 µM unless noted.
Description: Growth inhibition of the U251 human tumor cell line is measured as a screen for anti-cancer activity. Cells are grown in 96 well plates and exposed to the test compound for 48 hours. Compounds are tested at a single concentration, which is 10^-5 M for most compounds. The reported endpoint is percent growth (GI% or GIPRCNT), where numbers from 0 - 100% represent growth inhibition, and numbers from -100% - 0 represent cell death. For example, a value of 40 represents 60% growth inhibition. A value of 0 means no net growth occurred over the course of the experiment. A value of -40 indicates 40% of cells at the beginning of the experiment died by the end of the experiment. A value of -100 means all cells are dead at the end of the experiment.
NCI-60 Human Tumor Cell Lines Screen was performed using the standard one-dose NCI protocol, which is described in more detail at https://dtp.cancer.gov/discovery_development/nci-60/default.htm.
Compounds with GIPRCNT values below 10 were considered active. Activity score was based on GIPRCNT using the following formula: […]
Score is 0 for GIPRCNT values of 100 or above, 50 for GIPRCNT values of 0, and 100 for GIPRCNT values of -100.

| Compound | growth |
| --- | --- |
| C=C(C)[C@@H]1CC[C@]2(C)[C@H](CC=C3[C@@H]4C[C@](C)(C(=O)N5CCN(C)CC5)CC[C@]4(C)CC[C@]32C)[C@@]1(C)CCC#N | 50% |
| CCCCCCCCCCC(C(O)c1ccccc1)N1CCCCC1 (stereo not given) | 28% |
| N#CC1=C(N)Oc2nc[nH]c(=O)c2C1c1cccs1 (stereo not given) | 96.3% |
| O=C(Oc1c(Cl)c(Cl)c(Cl)c(Cl)c1Cl)C1CCCN1C(=O)OCc1ccccc1 (stereo not given) | 18.3% |
| CCCCNCCC(O)c1cc2ccc(C(F)(F)F)cc2c2cc(C(F)(F)F)ccc12 (stereo not given) | -93.7% (active) |
| COc1cc2nccc(Oc3ccc(NC(=O)C4(C(=O)Nc5c(F)cc(F)cc5F)CC4)cc3)c2cc1Oc1ccc(N)cn1 | 67.3% |
| COc1ccc(NC(=O)/C=C/c2ccc(NC(=O)N3CCCC3)cc2)cn1 | 98.6% |
| O=C1CC2(O)CSc3nc(=O)cc(n32)N1 (stereo not given) | 97.2% |
| O=C(O)C1[S][Sb]([CH](C(=O)O)[CH](C(=O)O)[Sb]2[S]C(C(=O)O)C(C(=O)O)[S]2)[S]C1C(=O)O (stereo not given) | 73.1% |
| COc1c(B(O)O)cccc1-c1nc2ccc3[nH]ncc3c2c2c1CCCC2 | 13.2% |
| COc1cc(C2CC(c3cccc(Nc4ccnc5cc(Cl)ccc45)c3)=NN2c2ccc(Cl)cc2)cc(OC)c1OC (stereo not given) | 75.2% |
| CCCc1n(Cc2ccc3ccccc3n2)cc[n+]1Cc1ccc2ccccc2c1 | 11.2% |
| CNC(=O)c1cc(Oc2ccc(NC(=O)c3nc(S(C)(=O)=O)sc3-c3ccc(F)cc3)cc2)ccn1 | 86.6% |
| COc1ccc(/C=C2\N=C(c3cccnc3)N(c3ccccc3)NC2=O)cc1 | 106% |
| Cc1cc(C)c2c(n1)sc1c(Nc3ccc(OCc4ccccc4)cc3)ncnc12 | 98.4% |
| CC1=C(C(=O)Nc2ccc(F)cc2)C(c2ccc(C)cc2)C2=C(CC(C)(C)CC2=O)N1 (stereo not given) | 88.8% |
| CN1CCN(Cc2ccc(NC(=O)c3cncc(C#Cc4ncc5cnccn45)c3)cc2C(F)(F)F)CC1 | 64.2% |
| Nc1nc2ccc([C@@H]3Nc4ccc5[nH]ncc5c4[C@H]4[C@H]5CCC(C5)[C@H]43)cc2s1 | 23.8% |
| COCCn1c(Nc2ccc(C(=O)NO)cc2)nc2ccccc21 | 61.4% |
| COc1ccc(C(=O)C(CN(C)C)c2ccccc2)cc1 (stereo not given) | 31.6% |

| Compound | growth |
| --- | --- |
| Cc1cc(O)c(C2=NN(c3ccc(S(N)(=O)=O)cc3)C(c3ccc(Cl)cc3)C2)c(C)c1Cl (stereo not given) | 70% |
| C=CCn1c(SCC(=O)Nc2ccc(C(=O)/C=C/c3ccc(Cl)cc3)cc2)nnc1-c1ccc(Cl)cc1 | 79.7% |
| CC1=C(O)C(=O)C(c2c(C)cc(C)c(Br)c2C)=C(O)C1=O | 65.8% |
| Nc1nonc1-c1nc2ccccc2n1Cc1ccc(F)cc1 | 52.3% |
| COC(=O)c1cc(Cl)cc([N+](=O)[O-])c1O | 112% |
| NC(=S)N/N=C(/c1cccs1)C1CC1 | 72.9% |
| CCCCn1c(C)nc2cc(Nc3nc(Cl)nc4nc[nH]c34)ccc21 | 77.2% |
| Fc1ccc2nc(-c3ccc(-c4noc(-c5ccc(Cl)cc5)n4)cc3)[nH]c2c1 | 103% |
| CN1CCN(Cc2ccc(NC(=O)c3cccc(C#Cc4cnc(N)c5ncccc45)c3F)cc2C(F)(F)F)CC1 | -88.2% (active) |
| CCc1ccc2c(c1)N(CCO)C1=C(C(=O)OC1)C2c1cccc(Br)c1 (stereo not given) | 24% |
| COc1cc2c(cc1C)NC(=O)/C2=C\c1c[nH]c2ccccc12 | 61.5% |
| COc1cc2nccc(Oc3ccc(NC(=O)C4(C(=O)Nc5ccc(F)cc5)CC4)cc3)c2cc1OC(=O)c1ccc(N)cc1 | 7.81% (active) |
| CC(C)c1[nH]ncc1-c1nc2ccc3[nH]ncc3c2c2c1CCCC2 | 37.7% |
| N#Cc1c(N)c(C(=O)c2ccc3c(c2)OCCO3)n2c1CCCC2 | 15.4% |
| COc1cc(C2=NOC(c3cc(OC)c(OC)c(OC)c3)C2)ccc1OCCCCOc1cc2c(cc1OC)C(=O)N1CCC[C@H]1C=N2 (stereo not given in full) | -9.51% (active) |
| C=C(C)c1ccc(/C=N/NC(N)=S)cc1 | 93.9% |
| c1ccc(C(Nc2ccccn2)(c2ccccc2)c2ccccc2)cc1 | 84.3% |
| O=C(NNC(=S)Nc1ccccc1)c1ccc(Nc2ncnc3c2cnn3-c2cccc(Br)c2)cc1 | 114% |
| COC(=O)c1ccc(NC(N)=NCCC(C)(C)c2ccc(C(F)(F)F)cc2)nc1 | 30.5% |
| Cc1ccc(S(=O)(=O)NC(CCC(=O)Nc2ccc(Cl)cc2)C(=O)Nc2ccc(Cl)cc2)cc1 (stereo not given) | 12.5% |
